USP17 inh: inhibitors of human USP17 deubiquitinase; Ubiquitin carboxyl-terminal hydrolase 17-like protein 5 (Homo sapiens), A8MUK1; purified USP17, Ub-rhodamine cleavage fluorescence, 3 h; inhibition, % at 50 µM; actives 6.5% (n = 47,000)
Target sequence (A8MUK1 whole entry, looked up): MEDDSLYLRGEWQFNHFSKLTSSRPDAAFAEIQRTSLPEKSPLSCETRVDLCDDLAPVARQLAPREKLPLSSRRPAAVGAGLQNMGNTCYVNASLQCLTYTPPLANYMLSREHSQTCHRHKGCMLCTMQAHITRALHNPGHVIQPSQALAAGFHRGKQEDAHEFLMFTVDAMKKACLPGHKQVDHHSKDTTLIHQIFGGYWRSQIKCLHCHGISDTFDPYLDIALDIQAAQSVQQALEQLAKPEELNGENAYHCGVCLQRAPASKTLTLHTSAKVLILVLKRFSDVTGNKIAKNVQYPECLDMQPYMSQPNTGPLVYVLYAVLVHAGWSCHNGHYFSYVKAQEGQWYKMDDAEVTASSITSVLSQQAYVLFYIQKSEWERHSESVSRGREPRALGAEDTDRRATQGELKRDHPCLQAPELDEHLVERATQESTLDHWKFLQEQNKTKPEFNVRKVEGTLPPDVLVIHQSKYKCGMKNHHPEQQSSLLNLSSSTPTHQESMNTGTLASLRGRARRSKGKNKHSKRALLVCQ
USP30 block: inhibitors of human USP30 deubiquitinase | AID 1645860, 2021 | actives 5.3% (n = 47,000) | inhibition, % at 25 µM | purified USP30, Ub-rhodamine cleavage fluorescence | Ubiquitin carboxyl-terminal hydrolase 30 (Homo sapiens), Q70CQ3
USP8 inh: inhibitors of human USP8 deubiquitinase. purified USP8, Ub-rhodamine cleavage fluorescence, 30 min. inhibition, % at 20 µM. actives 4.2% (n = 47,000). AID 1645853, 2021
USP28 block: inhibitors of human USP28 deubiquitinase. purified USP28, Ub-rhodamine cleavage fluorescence, 30 min. inhibition, % at 25 µM. actives 3% (n = 47,000)
* marks the source's active call; other numbers are inactive results; nt = no result given. In the library only some 14% were active in any assay of this set; here they are far more common. Cut-off read from the data, not from the text of the source: active = inhibition above about 30%; inactive = the rest.

SMILES	USP17 inh	USP30 block	USP8 inh	USP28 block
Cc1ccc(Nc2nc3c(S(=O)(=O)c4ccc(C)c(C)c4)nnn3c3ccccc23)cc1C	24	25	53*	9
CC(=O)c1ccc(NC(=O)CN2CCc3ccccc3C2)cc1	-8	-9	4	-10
NCC(=O)N1CCCC2(Cc3ccccc3CN2S(=O)(=O)c2ccccc2)C1 (stereo not given)	-9	44*	-215	12
O=C(O)/C=C/C(=O)Nc1cccc(SC(C(=O)Nc2ccccn2)c2ccccc2)c1 (stereo not given)	-8	-24	24	-2
O=C(O)CCc1nc2cc(C(F)(F)F)ccc2n(Cc2ccccc2)c1=O	41*	0	9	12
Cc1cccc(NC(=O)NC2CCc3ncc(C(F)(F)F)n3C2)c1 (stereo not given)	nt	-9	-15	-15
COc1ccc(-c2ocnc2C(=O)NCc2ccc(F)cc2)cc1	12	-4	14	55*
O=C(Nc1ccccc1)c1noc2c1CCc1sccc1-2	37*	4	4	19
Nc1nc(-c2cc([N+](=O)[O-])cs2)cs1	-11	7	-219	21
CN(C)S(=O)(=O)c1cccc(C(=O)N2CCSc3ccc(Cl)cc32)c1	5	0	5	10
N#Cc1c(-c2ccc(Cl)cc2)cc(-c2ccc(Cl)c(Cl)c2)nc1N1CCOCC1	3	-23	-8	-14
Cc1nc2cc(-c3noc(-c4cccc5[nH]ccc45)n3)ccc2o1	36*	5	55*	42*
Cc1ccc(NC(=O)Nc2ccc(C)n(CC(=O)Nc3cc(C)ccc3C)c2=O)cc1	54*	65*	70*	30*
OC1(c2cccnc2)CCN(Cc2ccccc2F)CC1	-13	-44	-13	-6
Cc1ccc(NC(=O)C(c2ccccc2)N2CCN(c3ccccn3)CC2)cc1 (stereo not given)	7	23	9	4
Cc1cccc(C(=O)Nc2ccc(-c3ccc(N4CCOCC4)nn3)cc2)c1	16	-18	0	-6
CCOc1ccccc1/C=C/C(=O)NCC(=O)N1CCC(N(C)C2CCCCCC2)CC1	-5	2	-7	-2
COc1ccc(CC(=O)NC2CCN(c3ccc(C)cc3)C2=O)cc1 (stereo not given)	38*	17	-3	16
C[C@]12C(=O)N(c3ccccc3C(=O)NCCc3ccccc3)C(=O)N1CCc1c2[nH]c2ccccc12	41*	24	0	13
O=C1/C(=C/c2ccccc2)CC/C1=C\c1ccccc1	26	17	44*	14
O=c1c2oc3nc4c(cc3c2ncn1CCc1ccccc1)CCCC4	1	-132	-4	-6
COc1cc(C2CC(=O)C3=C(C2)Nc2ccccc2N(C(=O)c2ccccc2)C3c2ccc(C)cc2)cc(OC)c1OC (stereo not given)	-11	-11	-8	0
CCNc1nc(SCC(C)=O)nc2sc3c(c12)CCC(C)C3 (stereo not given)	58*	34*	2	20
COc1ccc(-n2nnc(C(=O)N3CCN(c4ccccc4Cl)CC3)n2)cc1	23	33*	13	33*
COc1ccc(C(=O)Nc2cc(-c3ccccn3)no2)cn1	5	20	17	63*
SMILES	USP17 inh	USP30 block	USP8 inh	USP28 block
CN(C)c1ncc(CN2CCc3nc(-c4ccccn4)[nH]c(=O)c3C2)cn1	-63	-63	-368	-23
O=S(=O)(NCCc1csc(-c2ccc(F)cc2)n1)c1ccc(F)cc1	17	12	14	14
O=C(Nc1ccccc1Br)c1ccn(COc2ccccc2F)n1	65*	34*	6	19
CC(C)c1cc(NCc2ccco2)n2nc(-c3cccnc3)nc2n1	31*	37*	9	16
CSc1nc2nc(C)c(C/C=C/c3ccccc3)c(=O)n2[nH]1	nt	40*	22	14
COc1ccc(Cl)cc1Nc1nc(CN2CCOCC2)nc2sc3c(c12)CCC3	11	-27	-7	-10
COc1ccccc1NC(=O)NCCc1c(C)nn(C)c1C	0	7	4	-7
CC(CN1CCOCC1)C(=O)Nc1cccn2nc(C3CC3)nc12 (stereo not given)	3	15	4	10
COc1cccc(CC(=O)Nc2cc(F)c3nc(N4CCOCC4)ccc3c2)c1	58*	-96	72*	36*
N#Cc1ccc(N2CCC(C3CCCCCN3C(=O)C3CCOCC3)CC2)nc1 (stereo not given)	5	12	-3	11
O=c1c2c(ccn1Cc1nc(C3CC3)no1)ccn2Cc1cccnc1	8	10	29	31*
CC(=O)O[C@@H](C/C=C(\C)C(=O)O)[C@@H](C)[C@H]1C[C@H](OC(C)=O)[C@@]2(C)C3=CC[C@H]4C(C)(C)[C@H](O)CC[C@]4(C)C3=CC[C@]12C	56*	62*	13	45*
CCc1ccc2[nH]c(=O)c(CN(CCc3ccc(OC)c(OC)c3)C(=O)Nc3ccccc3)cc2c1	44*	54*	3	23
Cn1ccc2c(cc(C(=O)NCc3ccc(F)c(Cl)c3)n2C)c1=O	11	1	-2	-4
CN=C(N)NCCC/C=C/CCCC(C)CC(C)C1OC(=O)/C=C/C(C)C(O)CC(O)C(C)C(O)CCC(C)C(O)CC2(O)OC(CC(OC(=O)CC(=O)O)CC(O)CC(O)C(C)C(O)/C=C/C1C)CC(O)C2O (stereo not given)	19	15	13	53*
O=C1CN(C(=O)CNc2ccccc2C(=O)NCCc2ccccc2)c2ccccc2N1	3	-24	-9	-5
COc1ccc(C(=O)CSc2ccc3nnc(CCNC(=O)c4ccc(OC)cc4)n3n2)cc1	59*	43*	0	14
O=C1N[C@@H]2CN(S(=O)(=O)c3ccc4ccccc4c3)CC[C@H]2CO1	2	3	0	0
Cc1cccc(S(=O)(=O)N2CCC3(CC2)OC(C(=O)N2CCCC2)Cn2ccnc23)c1 (stereo not given)	-7	-23	-20	0
Cn1c(=O)c2c(ncn2CCOc2ccccc2F)n(C)c1=O	3	15	-1	20
O=c1c2cnc(N3CCCCC3)nc2ccn1CCc1ccccc1	85*	28	17	18
CC(C)NC(=O)c1cc2c(nc1NCC1CC1)CCN(Cc1cnn(C)c1)CC2	-31	-43	-20	-13
C#CCNC(=O)CC[C@H]1CNC(=O)[C@@H]2[C@@H](CCN2CC2CC2)N1C	-18	-12	6	8
Cc1nc(-c2ccc(C)c(S(=O)(=O)Nc3ccccc3)c2)cs1	14	3	5	16
O=C(CSc1nnc(-c2cccnc2)o1)Nc1cccc(Cl)c1	33*	30	2	15

High-throughput results deposited in PubChem by Buhrlage Lab, Dana-Farber Cancer Institute and Novartis Institutes for BioMedical Research (Cambridge, Mass).
